This is an account of results in PubChem BioAssay (Tox21).

A short description of experiment [1]: Nuclear factor erythroid 2-related factor 2/antioxidant responsive element (Nrf2/ARE) small molecule agonists: qHTS cell viability counter screen in human keratinocytes (AID 1919968; active = well fitted curve in the direction sought with a large enough effect in the repeat runs; an effect the other way counts as inactive or inconclusive; also: nearly all actives have a fitted effect of over 55% in size). In short, it runs like this:
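In human HaCaT keratinocytes stably expressing an ARE-driven luciferase, compound exposure lasted 23 h at 37 C under 5% CO2. Viable cells are quantified with a protease-based fluorogenic reagent (CellTiter-Fluor) read 1 h after addition.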

The nature of experiment [2]: Nuclear factor erythroid 2-related factor 2/antioxidant responsive element (Nrf2/ARE) small molecule agonists: luciferase reporter gene qHTS assay in human keratinocytes (AID 1919969). Also: nearly all actives have a fitted effect of over 35% in size. Also: potency is read from the fitted curve at half-maximal effect.
The target in experiment [3] is Gonadotropin-releasing hormone receptor (Homo sapiens) (UniProt P30968). Put plainly: Human gonadotropin-releasing hormone receptor (GnRHR) small molecule agonists, calcium flux assay in GnRHR-HEK293 cells (AID 1920063). Also: nearly all actives have a fitted effect of over 35% in size. In short, it runs like this:
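Intracellular calcium rise is the read-out: engineered human GnRHR HEK293 cells, dye-loaded, are exposed to DMSO-dissolved compounds and fluorescence at Ex/Em 480/540 is tracked for 3 min.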

Experiment [4] has as its target KiSS-1 receptor (Homo sapiens) (UniProt Q969F8). Put plainly: Human kisspeptin (KISS1R) small molecule agonists, calcium flux assay in KISS1R-HEK293 cells (AID 1920064; active = well fitted curve in the direction sought with a large enough effect in the repeat runs; an effect the other way counts as inactive or inconclusive). A digest of the protocol:
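Concentration-response testing used 15 concentrations in triplicate on human KISS1R-expressing HEK293 cells. Calcium-dependent fluorescence (Ex/Em 480/540) was followed kinetically for 3 min after compound transfer.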

A short description of experiment [5]: p53 small molecule agonists, cell-based qHTS assay with rat liver microsomes (AID 1963578). In short, it runs like this:
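p53RE-bla cells, 4,000/well, pre-incubated 5 h, then given compounds plus rat liver microsomes (0.5 mg/mL final) and NADPH (0.5 mg/mL final). Incubation 16 h at 37 C; beta-lactamase reporter read by LiveBLAzer fluorescence after 2 h at room temperature.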

A short description of experiment [6]: p53 small molecule agonists, cell-based qHTS assay with human liver microsomes: qHTS cell viability counter screen (AID 1963579). Also: nearly all actives have a fitted effect of over 45% in size. In short, it runs like this: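 p53RE-bla cells, 4,000/well, dosed 5 hours after plating, with human liver microsomes (0.5 mg/mL final) plus NADPH (0.5 mg/mL final), 16 hours at 37 C. Viability read as CellTiter-Glo luminescence after 30 min at room temperature.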

Experiment [7] is described as follows: p53 small molecule agonists, cell-based qHTS assay with rat liver microsomes: qHTS cell viability counter screen (AID 1963580). Also: nearly all actives have a fitted effect of over 45% in size. A digest of the protocol: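 Cytotoxicity counter screen: intracellular ATP measured by CellTiter-Glo luminescence in the same wells as the beta-lactamase reporter read, on HCT-116 p53RE-bla cells exposed 16 h at 37 C to compounds with rat liver microsomes and NADPH, each 0.5 mg/mL final.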

The nature of experiment [8]: p53 small molecule agonists, cell-based qHTS assay: qHTS cell viability counter screen (AID 1963581). Also: nearly all actives have a fitted effect of over 45% in size. In short, it runs like this:
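Luminescence from CellTiter-Glo, reflecting ATP content, serves as the cytotoxicity measure; it is taken after the 2 h reporter substrate step in HCT-116 p53RE-bla cells dosed for 16 h at 37 C.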

Experiment [9] is described as follows: p53 small molecule agonists, cell-based qHTS assay (AID 1963582; active = well fitted activation curve with a large enough effect in the signal ratio in the repeat runs, not every such curve was filed as active; the % refers to the signal ratio). In short, it runs like this: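 After plating, p53RE-bla cells sat 5 h in the incubator; compounds or DMSO vehicle were pinned in; a 16 h incubation at 37 C followed; FRET substrate was added and, 2 h later at RT, fluorescence was measured.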
The target of experiment [10] is 5-hydroxytryptamine receptor 2A (Homo sapiens) (UniProt P28223). The experiment in a line: 5-hydroxytryptamine receptor 2A (HTR2A) small molecule antagonists, cell-based qHTS assay (AID 1963586). Also: nearly all actives have a fitted effect of over 45% in size. In short, it runs like this:
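CHO cells stably expressing human HTR2A were plated for 18 h at 37 C, then loaded with calcium dye for 1 h. Compounds were preincubated 5 min at room temperature before DOI (4 nM solution) was added. Kinetic fluorescence was read for 3 min.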

For experiment [11] the target is unchanged. Put plainly: 5-hydroxytryptamine receptor 2A (HTR2A) small molecule agonists, cell-based qHTS assay (AID 1963587). Also: nearly all actives have a fitted effect of over 30% in size. Also: potency is read from the fitted curve at half-maximal effect. A digest of the protocol:
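CHO cells stably expressing human HTR2A, plated 18 h, loaded with calcium dye 1 h at 37 C. Agonist mode: compounds added and intracellular calcium fluorescence recorded kinetically for 2 min at 1 sec intervals.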

Experiment [12] concerns the target Muscarinic acetylcholine receptor M1 (Homo sapiens) (UniProt P11229). Put plainly: Cholinergic receptor muscarinic 1 (CHRM1) small molecule agonists, cell-based qHTS assay (AID 1963589). Also: nearly all actives have a fitted effect of over 35% in size. A digest of the protocol:
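Fluorescent calcium dye reports M1 activation in stably transfected CHO cells. Compounds, 15 concentrations, added after 1 h dye loading at 37 C; kinetic reading at 1 sec intervals.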

The nature of experiment [13]: cAMP Responsive Elements (CRE) small molecule agonists, cell-based qHTS assay (AID 1963590). In short, it runs like this: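 Compound exposure lasted 3 h at 37 C/5% CO2 in CRE-bla HEK 293T cells grown in assay medium with 10% dialyzed FBS and 25 mM HEPES. Reporter signal came from LiveBLAzer B/G FRET substrate, 2 h, room temperature.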
Experiment [14] can be described thus: cAMP Responsive Elements (CRE) small molecule antagonists, cell-based qHTS assay (AID 1963591; active = well fitted inhibition curve with a large enough effect in the signal ratio in the repeat runs, not every such curve was filed as active; the % refers to the signal ratio). In short, it runs like this: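 Stimulation used NKH477 at a final 0.25 uM for 3 h in compound-treated CRE-bla HEK293T cells, seeded 18 h beforehand. Reporter activity was measured with LiveBLAzer B/G FRET substrate after 2 h at room temperature.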
The target in experiment [15] is Beta-2 adrenergic receptor (Homo sapiens) (UniProt P07550). The experiment in a line: Adrenergic beta2 receptor (ADRB2) small molecule antagonists, cell-based qHTS assay (AID 1963592). Also: series mostly up to about 92 µM; nearly all actives have a fitted effect of over 50% in size. A digest of the protocol: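 Assay format: CHO-ADRB2 cells, 18-20hr seeding at 37C/5% CO2, then compound plus 1nM isoproterenol agonist mix for 0.5hr RT. Homogeneous time-resolved fluorescence cAMP detection after 1hr, expressed as 665/615 nm ratio.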

Experiment [16] shares this target. Put plainly: Adrenergic beta2 receptor (ADRB2) small molecule agonists, cell-based qHTS assay (AID 1963593).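 Also: CHO cells stably overexpressing human ADRB2.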 In short, it runs like this:
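CHO cells stably over-expressing ADRB2 were plated overnight at 37C, then dosed with compounds plus a stimulation mix containing 100uM IBMX and 25uM Ro-20-1724 for 0.5hr at room temperature. cAMP was measured by HTRF competition, 1hr.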

For experiment [17], the target named is D(2) dopamine receptor (Homo sapiens) (UniProt P14416). The experiment in a line: Dopamine D2 receptor (DRD2) small molecule agonists, cell-based qHTS assay (AID 1963594). Also: nearly all actives have a fitted effect of over 35% in size. A digest of the protocol: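 HEK293 cells stably expressing human DRD2, pre-treated with PDE inhibitor Ro20-1724 (0.1 mM final) and compound 10 min at room temperature, then stimulated with NKH477 (200nM […]) for 30 min. cAMP read by HTRF (665/620 nm).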

The target is the same in experiment [18]. Put plainly: Dopamine D2 receptor (DRD2) small molecule antagonists, cell-based qHTS assay (AID 1963595; active = well fitted inhibition curve with a large enough effect in the signal ratio in the repeat runs, with a control signal flat; the % refers to the signal ratio). In short, it runs like this:
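Antagonist mode in DRD2-HEK293 cells: after compound addition with 0.1 mM Ro20-1724, cells received quinpirole (12 nM) and NKH477 (200 nM) for 30 min at room temperature; HTRF cAMP read after 1 h detection.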

The nature of experiment [19]: G protein-coupled receptor (GPCR) small molecule agonists, calcium flux assay: HEK293 wild type cell line counter screen (AID 1920065). In short, it runs like this:
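Fluorescence intensity signals activation. After overnight (18 h) culture and a 1 h calcium dye load at 37 C, compounds are added by pin tool and the plate read at 480/540 nm for 3 min in 1 s steps.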

Experiment [20] addresses Muscarinic acetylcholine receptor M1 (Homo sapiens) (UniProt P11229). Put plainly: Cholinergic receptor muscarinic 1 (CHRM1) small molecule antagonists, cell-based qHTS assay (AID 1963588). Also: nearly all actives have a fitted effect of over 40% in size. A digest of the protocol: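 Compounds were tested at 15 concentrations in three independent runs. Dye-loaded CHRM1-CHO cells were exposed 5 min at room temperature before stimulation by acetylcholine added at 50nM. Intracellular calcium was read kinetically on FDSS for 3 min.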

Values joined by “and” are separate entries in the source; they are usually repeats but may differ in a detail not shown here. Equal entries are not always repeated. Records with an inconclusive call do not appear. The source holds several records for some structures; these can differ, active in one and inactive in another. Active and inactive are the calls of the source. Unless noted, calls follow the shape of the full dose curve.

Gonadotropin-releasing hormone receptor (Homo sapiens), sequence (P30968 whole entry, looked up): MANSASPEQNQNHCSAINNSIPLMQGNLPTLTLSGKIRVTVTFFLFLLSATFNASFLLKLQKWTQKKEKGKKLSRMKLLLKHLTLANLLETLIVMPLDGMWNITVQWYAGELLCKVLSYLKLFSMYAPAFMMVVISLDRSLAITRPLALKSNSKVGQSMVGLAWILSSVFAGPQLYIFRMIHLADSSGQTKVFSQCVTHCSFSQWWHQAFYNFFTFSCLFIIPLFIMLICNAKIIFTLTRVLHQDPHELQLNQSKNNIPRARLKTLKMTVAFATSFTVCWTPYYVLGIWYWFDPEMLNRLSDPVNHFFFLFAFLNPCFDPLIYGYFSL
Muscarinic acetylcholine receptor M1 (Homo sapiens), sequence (P11229 whole entry, looked up): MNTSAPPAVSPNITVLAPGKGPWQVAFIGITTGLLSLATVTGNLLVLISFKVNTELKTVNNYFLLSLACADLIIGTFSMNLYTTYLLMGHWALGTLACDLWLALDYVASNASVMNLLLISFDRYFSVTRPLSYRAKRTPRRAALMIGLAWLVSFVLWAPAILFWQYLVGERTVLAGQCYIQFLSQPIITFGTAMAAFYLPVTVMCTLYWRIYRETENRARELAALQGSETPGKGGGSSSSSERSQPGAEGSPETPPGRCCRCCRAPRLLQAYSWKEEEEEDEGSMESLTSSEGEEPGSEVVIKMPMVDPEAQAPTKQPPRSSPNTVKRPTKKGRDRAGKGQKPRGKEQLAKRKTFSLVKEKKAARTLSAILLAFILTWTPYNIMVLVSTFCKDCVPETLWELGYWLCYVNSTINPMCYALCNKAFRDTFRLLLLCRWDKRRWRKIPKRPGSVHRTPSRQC
D(2) dopamine receptor (Homo sapiens), sequence (P14416 whole entry, looked up): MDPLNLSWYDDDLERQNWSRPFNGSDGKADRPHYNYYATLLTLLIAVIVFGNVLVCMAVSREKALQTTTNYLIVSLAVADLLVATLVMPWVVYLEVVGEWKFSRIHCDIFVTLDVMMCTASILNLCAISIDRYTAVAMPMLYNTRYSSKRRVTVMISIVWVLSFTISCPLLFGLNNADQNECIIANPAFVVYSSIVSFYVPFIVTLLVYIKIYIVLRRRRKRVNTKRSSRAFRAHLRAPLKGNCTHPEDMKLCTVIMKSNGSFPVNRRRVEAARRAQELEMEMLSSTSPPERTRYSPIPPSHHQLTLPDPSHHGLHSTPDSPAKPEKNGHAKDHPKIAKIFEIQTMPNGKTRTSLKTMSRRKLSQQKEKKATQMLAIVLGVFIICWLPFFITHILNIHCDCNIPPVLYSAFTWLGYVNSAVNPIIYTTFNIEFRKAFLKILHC
Beta-2 adrenergic receptor (Homo sapiens), sequence (P07550 whole entry, looked up): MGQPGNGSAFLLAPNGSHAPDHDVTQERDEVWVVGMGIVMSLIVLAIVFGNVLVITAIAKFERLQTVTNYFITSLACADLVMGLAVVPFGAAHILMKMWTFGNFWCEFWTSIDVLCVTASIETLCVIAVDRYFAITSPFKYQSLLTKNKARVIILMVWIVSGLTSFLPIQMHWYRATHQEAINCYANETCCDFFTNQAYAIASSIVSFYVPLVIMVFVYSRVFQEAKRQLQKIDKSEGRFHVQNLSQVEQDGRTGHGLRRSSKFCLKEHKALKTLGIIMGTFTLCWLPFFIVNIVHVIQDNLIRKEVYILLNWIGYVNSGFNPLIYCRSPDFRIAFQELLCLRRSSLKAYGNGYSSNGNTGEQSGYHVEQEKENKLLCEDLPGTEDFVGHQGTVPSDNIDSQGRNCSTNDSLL
5-hydroxytryptamine receptor 2A (Homo sapiens), sequence (P28223 whole entry, looked up): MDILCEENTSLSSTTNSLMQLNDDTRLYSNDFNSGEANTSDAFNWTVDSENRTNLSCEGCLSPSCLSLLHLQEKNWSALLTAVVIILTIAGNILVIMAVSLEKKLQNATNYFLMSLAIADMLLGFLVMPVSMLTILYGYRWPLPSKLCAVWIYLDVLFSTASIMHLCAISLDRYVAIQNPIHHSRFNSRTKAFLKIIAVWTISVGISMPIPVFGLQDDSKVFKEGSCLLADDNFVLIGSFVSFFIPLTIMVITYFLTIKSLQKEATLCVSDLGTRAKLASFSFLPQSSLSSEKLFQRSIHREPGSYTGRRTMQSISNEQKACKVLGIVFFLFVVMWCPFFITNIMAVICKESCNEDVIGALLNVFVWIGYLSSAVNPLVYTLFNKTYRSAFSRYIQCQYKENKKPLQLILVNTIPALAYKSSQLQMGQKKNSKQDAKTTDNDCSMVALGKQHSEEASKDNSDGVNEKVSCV
KiSS-1 receptor (Homo sapiens), sequence (Q969F8 whole entry, looked up): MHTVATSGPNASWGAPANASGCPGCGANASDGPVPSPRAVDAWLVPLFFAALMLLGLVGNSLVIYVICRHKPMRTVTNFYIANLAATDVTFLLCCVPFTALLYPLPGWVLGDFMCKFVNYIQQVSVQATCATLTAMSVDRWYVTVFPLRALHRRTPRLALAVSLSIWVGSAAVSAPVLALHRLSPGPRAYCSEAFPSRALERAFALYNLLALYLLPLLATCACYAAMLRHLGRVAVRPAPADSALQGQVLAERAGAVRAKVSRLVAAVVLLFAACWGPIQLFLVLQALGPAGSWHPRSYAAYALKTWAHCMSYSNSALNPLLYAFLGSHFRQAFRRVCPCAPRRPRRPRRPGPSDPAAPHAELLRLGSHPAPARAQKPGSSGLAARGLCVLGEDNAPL

As for `CCCC(C)(COC(N)=O)COC(N)=O`, the Potency result in [1], in [2], in experiment [3], in experiment [4], in experiment [5] and in experiment [6] was “inactive” in each case. Further, the Potency entry in experiment [7], in experiment [8], in [9], in [10], in [11] and in experiment [12] was “inactive” throughout. Further, the Potency entry in [13], in experiment [14], in experiment [15], in experiment [16], in experiment [17] and in [18] was “inactive” throughout.

For `COc1ccc(N)cc1N`, the Potency result in [1], in experiment [3], in [4], in experiment [19], in experiment [6] and in experiment [7] was “inactive” each time. Besides, the Potency entry in [10], in experiment [20], in experiment [12], in experiment [14], in experiment [16] and in experiment [18] was “inactive” each time. Besides, the Potency is 25.1 µM (active) and 33 µM (active) in [2]; 22.6 µM (active) and inactive in experiment [11].

Consider `C#CCO`, for which the Potency result in [1], in experiment [2], in experiment [3], in experiment [4], in [5] and in [6] was “inactive” throughout. Also, the Potency result in experiment [7], in experiment [8], in experiment [9], in experiment [10], in experiment [11] and in [20] was “inactive” in each case. The Potency entry in experiment [12], in [13], in experiment [14], in experiment [15], in experiment [16] and in experiment [17] was “inactive” throughout. Besides, the Potency result in experiment [18] was “inactive”.

In the case of `CC1COC2(c3ccccc3Cl)c3cc(Cl)ccc3NC(=O)CN12` (centres undefined), the Potency result in [1], in [2], in experiment [3], in [4], in experiment [5] and in experiment [6] was “inactive” throughout. For the same molecule, the Potency result in [7], in [8], in experiment [9], in experiment [10], in experiment [11] and in [20] was “inactive” each time. Further, the Potency result in experiment [12], in experiment [14], in experiment [15] and in [16] was “inactive” throughout.

Turning to `C1CS1`, the Potency entry in experiment [1], in experiment [2], in [3], in experiment [4], in experiment [5] and in experiment [6] was “inactive” throughout. Also, the Potency entry in experiment [7], in experiment [8], in experiment [9], in [10], in experiment [11] and in [20] was “inactive” each time. In addition, the Potency entry in [12], in experiment [13], in experiment [14], in experiment [15], in experiment [17] and in experiment [18] was “inactive” throughout.

As to `COCCC#N`, the Potency entry in experiment [1], in experiment [2], in experiment [3], in experiment [4], in experiment [5] and in experiment [6] was “inactive” throughout. The Potency result in experiment [7], in experiment [8], in experiment [9], in experiment [11], in experiment [20] and in experiment [12] was “inactive” each time. Besides, the Potency result in experiment [13], in experiment [14], in experiment [15], in [16], in experiment [17] and in [18] was “inactive” in each case.

Take `CC(=O)C=C(C)C`: the Potency result in experiment [1], in experiment [2], in experiment [3], in experiment [4], in experiment [19] and in experiment [6] was “inactive” each time. Besides, the Potency result in [8], in [10], in experiment [11], in experiment [20], in experiment [12] and in [13] was “inactive” throughout. In addition, the Potency result in [14], in [15], in [16] and in experiment [18] was “inactive” throughout.

In the case of `CCCCC(CC)COC(=O)Cl` (centres undefined), the Potency result in experiment [1], in [2], in [3], in [4], in [19] and in [7] was “inactive” throughout. For the same molecule, the Potency result in experiment [8], in experiment [10], in experiment [11], in experiment [12], in experiment [14] and in experiment [15] was “inactive” in each case. Further, the Potency entry in experiment [16], in experiment [17] and in experiment [18] was “inactive” throughout.
